# Results taken from PubChem BioAssay.
# Calls of active or inactive are those of the source.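 The calls were made as follows, unless noted: active = inhibition of the reporter signal at or above 50%; inactive = inhibition below 50%.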
# Columns and labels:
# [1] = inhibitors of TNFa-induced NFkB p65 translocation, primary screen, imaging, HUVEC, MLSMR starter and 10KST1 sets (AID 438;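 active = inhibition above 20% together with a positive visual image hit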;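 also: compound added about 3h40 before a 20 min TNFalpha stimulation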;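 as to inhibition: signal is the nuclear over cytoplasmic p65 intensity ratio per well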); settings: HUVEC TNFa-induced p65 nuclear translocation; cell count: measured here: nuclei count (cytotoxicity indicator), at 2.08 µM; inhibition: at 2 µM, stronger effect = higher value, 0% TNFa-plus-vehicle, 100% no-TNFa wells
# [2] = reduction of polyQ htt aggregates in cells – imaging, exon1htt(103Q)mCFP cells, high-content imaging, primary screen (AID 483;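 active = visual image review flags a hit and inhibition of aggregation exceeds 20%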;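 also: compound exposure lasted 3 days before fixation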;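 as to nuclei count: percent of the per-plate median nuclei count of sample wells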); settings: exon1htt(103Q)mCFP cell line, aggregate imaging, at 2 µM; inhibition of aggregation: stronger effect = higher value; nuclei count: measured here: cell count, toxicity
# [3] = endothelial E-selectin expression blockers – imaging, HUVEC, immunofluorescence, MLSMR starter and 10KST1 sets, primary screen (AID 487;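 active = visually confirmed hit in the image check and inhibition above 20%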;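 as to inhibition: signal is fraction of cell area covered by stained E-selectin grains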;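 as to nuclei count: 100% = median nuclei count of all wells on the same plate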); settings: HUVEC TNFalpha-induced E-selectin immunofluorescence imaging, at 2 µM; inhibition: stronger effect = higher value; nuclei count: measured here: cell number, toxicity
# [4] = molecular target: Voltage-gated potassium channel subunit beta-2 (Rattus norvegicus) (UniProt P62483); test: inhibitors of rat Kvbeta2 reductase activity – biochemical, NADPH fluorescence, primary screen (AID 622;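 active = fluorescence slope higher than the sample average by over 3 SD, cut at about -0.22 in these data, passing the limit was not always enough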;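 also: slope of raw intensity against log time taken from 70 to 1610 s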); settings: recombinant KvBeta, 4-cyanobenzaldehyde reduction, at 10 µM, stronger effect = higher value
# [5] = molecular target: Voltage-gated potassium channel subunit beta-2 (Rattus norvegicus) (UniProt P62483); test: enhancers of rat Kvbeta2 NADPH turnover – biochemical, NADPH fluorescence, primary screen (AID 623;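 active = NADPH fluorescence slope more negative than the mean of all samples by about 3 SD, 99.7% confidence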;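 also: fluorescence intensity change per second fitted from 20 to 320 s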); settings: Recombinant KvBeta, NADPH fluorescence decrease slope, 10 min; at 10 µM; stronger effect = lower value
# [6] = molecular target: Alpha-2C adrenergic receptor (Homo sapiens) (UniProt P18825); test: compounds altering alpha2C-coupled GIRK flux – cell-based, HEK293 alpha2C/GIRK1/2, thallium flux, primary screen (AID 624;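 active = fluorescence slope after compound addition differing from the mean of all screened samples at 99.7% confidence, in either direction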;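 also: slope of fluorescence ratio to pre-addition baseline per second over 15 to 24 s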); settings: thallium flux BTC fluorescence, at 10 µM, actives lie on both sides
# [7] = blockers of RIG-like receptor reporter activation – cell-based, Sendai virus stimulus, luciferase, 10K MLSCN set, TLR/RLR signaling modifier project, primary screen (AID 602276;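 active = inhibition at or above 50% at 10 µM; inactive = inhibition below 50%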;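 also: firefly luciferase from ISG56 promoter only with Renilla not read in this screen; 0% = Sendai virus plus DMSO and 100% = medium plus DMSO without virus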); settings: HEK293 RL24 IRF3 luciferase reporter, at 10 µM, stronger effect = higher value
# [8] = TLR3 IRF3 reporter activation blockers – cell-based, poly I:C stimulus, luciferase, 10K MLSCN set, primary screen (AID 602277); settings: HEK293-TLR3 RL24 IRF3 luciferase reporter, at 10 µM, stronger effect = higher value
# Alpha-2C adrenergic receptor (Homo sapiens), sequence (P18825 whole entry, looked up): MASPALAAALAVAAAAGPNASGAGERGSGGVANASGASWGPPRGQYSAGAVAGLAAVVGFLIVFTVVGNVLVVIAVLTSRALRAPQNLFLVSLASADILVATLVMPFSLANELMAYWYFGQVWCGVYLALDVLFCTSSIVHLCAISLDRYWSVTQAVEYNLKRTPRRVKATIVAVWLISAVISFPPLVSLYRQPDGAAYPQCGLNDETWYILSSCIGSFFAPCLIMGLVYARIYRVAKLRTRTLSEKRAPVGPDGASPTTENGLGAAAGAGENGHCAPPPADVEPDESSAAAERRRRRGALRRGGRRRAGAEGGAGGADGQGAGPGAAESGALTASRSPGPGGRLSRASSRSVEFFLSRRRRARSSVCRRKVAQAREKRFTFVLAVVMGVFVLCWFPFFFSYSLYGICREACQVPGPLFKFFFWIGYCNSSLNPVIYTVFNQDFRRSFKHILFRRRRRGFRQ
# Voltage-gated potassium channel subunit beta-2 (Rattus norvegicus), sequence (P62483 whole entry, looked up): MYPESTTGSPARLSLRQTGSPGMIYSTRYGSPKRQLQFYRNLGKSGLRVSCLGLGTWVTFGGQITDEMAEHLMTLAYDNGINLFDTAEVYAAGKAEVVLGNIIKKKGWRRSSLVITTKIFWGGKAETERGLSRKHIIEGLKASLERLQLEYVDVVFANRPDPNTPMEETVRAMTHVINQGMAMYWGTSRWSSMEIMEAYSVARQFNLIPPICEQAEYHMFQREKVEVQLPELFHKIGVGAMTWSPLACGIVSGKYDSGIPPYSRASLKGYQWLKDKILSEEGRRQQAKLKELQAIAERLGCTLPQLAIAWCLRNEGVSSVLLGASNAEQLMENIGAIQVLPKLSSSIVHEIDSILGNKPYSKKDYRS
SMILES,cell count [1],inhibition [1],inhibition of aggregation [2],nuclei count [2],inhibition [3],nuclei count [3],fluorescence slope [4],NADPH fluorescence slope [5],slope [6],inhibition [7],inhibition [8]
Cc1ccc(-c2noc(CCC(=O)NCCc3ccccc3Cl)n2)cc1,287,-1.2% (inactive),19.9% (inactive),91%,5.2% (inactive),88.4%,-0.409 (inactive),-3.6e-05 (inactive),0.00258 (inactive),10.3% (inactive),21.8% (inactive)
CC1C=CC(C)C(C(=O)O)C1C(=O)O (stereo not drawn),543,-4.4% (inactive),13% (inactive),46.5%,-15.8% (inactive),96%,-0.476 (inactive),-5.7e-05 (inactive),0.00278 (inactive),7.99% (inactive),41.3% (inactive)
CCOc1cc(S(=O)(=O)Nc2ccccn2)ccc1F,382,4.8% (inactive),0.1% (inactive),107%,29.7% (inactive),99.7%,-0.62 (inactive),4.6e-06 (inactive),0.0046 (inactive),5.64% (inactive),-11.5% (inactive)
CCOC(=O)c1cc(-c2ccc(N)cc2)sc1N,588,14.8% (inactive),24% (inactive),90.5%,26.4% (inactive),100%,-0.433 (inactive),-7.7e-05 (inactive),0.00189 (inactive),-50.5% (inactive),-117% (inactive)
Cn1c2c(c(=O)n(C)c1=O)C(c1cccc(Br)c1)C1C(=O)c3ccccc3C1=N2 (stereo not drawn),720,-5.8% (inactive),2.7% (inactive),110%,3.3% (inactive),109%,-0.585 (inactive),-6.2e-05 (inactive),0.00438 (inactive),8.12% (inactive),12.5% (inactive)
COc1ccc2[nH]c(=O)c(CN(C(=O)c3ccncc3)C(C)C)cc2c1,438,-6.2% (inactive),4.6% (inactive),120%,-13% (inactive),147%,-0.448 (inactive),-5.5e-05 (inactive),0.00387 (inactive),8.68% (inactive),37.7% (inactive)
COc1ccc(CC(=O)NCc2nnc(SCC(=O)Nc3nccs3)n2-c2ccccc2)cc1,640,5.8% (inactive),17.6% (inactive),98.3%,-36.8% (inactive),122%,-0.558 (inactive),-2.9e-05 (inactive),0.00708 (inactive),12% (inactive),33.9% (inactive)
CCOc1ccccc1C(=O)NC(C)c1ccc2c(c1)OCO2 (stereo not drawn),368,0.8% (inactive),0.3% (inactive),122%,-6.7% (inactive),92.4%,-0.523 (inactive),-5.4e-05 (inactive),0.00595 (inactive),15.1% (inactive),-8.04% (inactive)
CCOC(=O)C(NC(=O)Nc1ccccc1)(OCC)C(F)(F)F (stereo not drawn),517,-2.4% (inactive),-2.5% (inactive),97.9%,25% (inactive),89.1%,-0.639 (inactive),1.8e-05 (inactive),0.0106 (inactive),16.5% (inactive),30.2% (inactive)
CC1/C(=N/O)C(CN(C)C)C2CC1C2(C)C (stereo not drawn),347,-2.5% (inactive),7.8% (inactive),30.1%,13.2% (inactive),101%,-0.592 (inactive),1.8e-05 (inactive),0.0062 (inactive),3% (inactive),11.5% (inactive)
CCOc1ccc(OCc2cccc(C(=O)N3CCCC3)c2)cc1,488,0% (inactive),-4.9% (inactive),103%,3.3% (inactive),106%,-0.423 (inactive),-3.1e-05 (inactive),0.00502 (inactive),-43% (inactive),-105% (inactive)
O=C(CN1C(=O)c2ccccc2S1(=O)=O)NCc1ccccc1Cl,698,4.2% (inactive),8.6% (inactive),106%,-45.6% (inactive),108%,-0.599 (inactive),-1.3e-05 (inactive),0.0066 (inactive),9.36% (inactive),22.5% (inactive)
COc1ccc2c(c1)cc(C(=O)O)n2C,773,4.2% (inactive),-20.2% (inactive),77.6%,-10.3% (inactive),128%,-0.393 (inactive),-6.4e-05 (inactive),0.00479 (inactive),11.6% (inactive),23.7% (inactive)
CN(CC(=O)Nc1nccs1)S(=O)(=O)c1ccc(F)cc1,352,-6.5% (inactive),-4.8% (inactive),110%,-35.4% (inactive),101%,-0.465 (inactive),-9.5e-06 (inactive),0.00636 (inactive),-24.4% (inactive),1.06% (inactive)
COc1cccc2cc(C(=O)N3CCN(c4ccc(C)cc4C)CC3)c(=O)oc12,800,-3.4% (inactive),-43.1% (inactive),116%,-30.2% (inactive),110%,-0.565 (inactive),-1.5e-05 (inactive),0.00579 (inactive),-9.04% (inactive),5.89% (inactive)
O=C1N2c3ccccc3CCc3cccc(c32)C1(O)C(F)(F)F (stereo not drawn),747,4.7% (inactive),0.2% (inactive),82.6%,-28% (inactive),86.8%,-0.641 (inactive),1.4e-06 (inactive),0.00675 (inactive),17.9% (inactive),12.7% (inactive)
O=C(O)C1CC=CCC1C(=O)Nc1cc(Cl)ccc1Cl (stereo not drawn),389,4.2% (inactive),-1.2% (inactive),98.5%,5.3% (inactive),102%,-0.505 (inactive),-2.3e-05 (inactive),0.00676 (inactive),-11.2% (inactive),1.01% (inactive)
CCC1(NC(C)=O)CC2CC1CC2NC(C)=O (stereo not drawn),340,-1.4% (inactive),-4.3% (inactive),100%,-37.4% (inactive),103%,-0.614 (inactive),-1.3e-05 (inactive),0.00321 (inactive),1.63% (inactive),3.3% (inactive)
Cc1c(C#N)c2ncnc(-c3ccccc3)c2n1-c1ccccc1,287,0.4% (inactive),-11.3% (inactive),99.5%,-8.1% (inactive),108%,-0.448 (inactive),-0.000103 (inactive),0.00601 (inactive),15.3% (inactive),34.5% (inactive)
CC(=O)Nc1cc2c(nc1C)nc(C)n2Cc1ccc(Br)cc1,419,-1.6% (inactive),7.8% (inactive),92%,-83.5% (inactive),118%,-0.526 (inactive),-0.000178 (inactive),0.00402 (inactive),15% (inactive),-9.25% (inactive)
Cc1nnc(SCC(=O)N2CC(=O)Nc3ccccc32)n1-c1ccccc1,502,-4.7% (inactive),-14.7% (inactive),102%,-190% (inactive),134%,-0.483 (inactive),-3.9e-05 (inactive),0.00543 (inactive),19.7% (inactive),22.4% (inactive)
Cc1oc2c(CN3CCOCC3)c(O)ccc2c(=O)c1-c1ccc(Br)cc1,543,1.4% (inactive),6.2% (inactive),105%,-0.5% (inactive),113%,-0.0886 (active),3.7e-06 (inactive),0.00357 (inactive),-3.85% (inactive),26.2% (inactive)
COc1cc(OC)c(C2C(C#N)=C(N)OC3=C2C(=O)CC(C)(C)C3)cc1OC (stereo not drawn),407,-2.7% (inactive),22.2% (inactive),88.4%,-27.1% (inactive),104%,-0.501 (inactive),-3.5e-05 (inactive),0.00648 (inactive),-2.62% (inactive),5.85% (inactive)
Cc1nnc(SCC(=O)NCc2ccccc2)s1,513,-11.9% (inactive),27.7% (inactive),78.7%,10.5% (inactive),120%,-0.447 (inactive),-2.7e-05 (inactive),0.00344 (inactive),1.7% (inactive),30.9% (inactive)
Cc1cc(C)n(-c2cc(N3CCOCC3)ncn2)n1,690,-9.8% (inactive),3% (inactive),89.8%,-69.3% (inactive),125%,-0.436 (inactive),-3.4e-06 (inactive),0.00484 (inactive),2.82% (inactive),0.822% (inactive)
Cc1c(C(=O)OCc2ccccc2)[nH]c2c1C(=O)CC(c1ccco1)C2 (stereo not drawn),721,12.7% (inactive),-170% (inactive),3.7%,-63.1% (inactive),107%,-0.569 (inactive),-1.8e-05 (inactive),0.00645 (inactive),45.4% (inactive),80.4% (active)
COc1cccc(C2CC(=O)Nc3c2c(=O)n(C)c(=O)n3C)c1OC (stereo not drawn),499,2.4% (inactive),-11.6% (inactive),39.6%,-17.6% (inactive),112%,-0.536 (inactive),2e-06 (inactive),0.00679 (inactive),-4.94% (inactive),16.2% (inactive)
CCOC(=O)c1ccccc1NC(=O)c1cc2sccc2n1C,740,-42.9% (inactive),5.5% (inactive),107%,-20.5% (inactive),101%,-0.483 (inactive),1.4e-05 (inactive),0.00572 (inactive),-3.63% (inactive),-15.2% (inactive)
